Wnt act: activates Wnt/beta-catenin signaling in a reporter cell assay; activator, plate reader; activation, % at 9.35 µM; hit rate 1.2% among 300,000; in the data active means activation above about 30%, passing the limit was not always enough
ssDAF12 agonist: S. stercoralis DAF-12 activation, primary screen. activation, % at 6.8 µM. HEK293 ssDAF-12/GRIP1 lit1-tk-luc reporter, luminescence; % of 3 µM dafachronic acid response. hit rate 1% among 370,000. AID 652126;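 active means activation above the mean over all tested compounds plus 3 SD, cut at about 0.9% in these data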
DAX1 inh: blocks DAX1 repression of SF-1 activated StAR promoter. HEK293T StAR-luciferase reporter, SF-1/DAX-1 repression relief. inhibition, % at 6.8 µM. hit rate 1.1% among 370,000. AID 652010;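 active means inhibition above the mean over all tested compounds plus 3 SD, cut at about 3.6% in these data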;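 further: higher inhibition means more luminescence from relief of DAX-1 repression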
hgDAF12 agonist: activates the H. glycines DAF-12 receptor ligand-binding domain. HEK293 GAL4-hgDAF12 UAS-luciferase reporter, agonist luminescence; normalized to butyrate control. activation, % at 6.8 µM. hit rate 1.8% among 370,000. AID 687014;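 active means activation above a cutoff set at the mean of all screened compounds plus 3 SD, cut at about 10% in these data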
esBAF inh: SWI/SNF esBAF complex inhibition; mouse ES cells, Bmi1-luciferase knock-in reporter, 24 h; 100% = twice the neutral-well signal; reporter increase, % at 12.5 µM; hit rate 2% among 350,000; in the data active means activation above about 40%;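 further: a rise in the Bmi1 reporter signal indicates esBAF inhibition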
hcDAF-12 act: activators of H. contortus DAF-12 nuclear receptor. AID 652067. hit rate 1.4% among 370,000. activation, % at 6.8 µM. HEK293 hcDAF-12 lit1-tk-luc reporter, luminescence; 0% DMSO, 100% Δ7-dafachronic acid;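 active means activation above the mean of all tested compounds plus 3 SD, cut at about 5.5% in these data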
Each line names hits and unclear results; the compound was inactive in the other large screens. Hits are enriched below; roughly 4.2% of the tested compounds scored in any of these assays.

Cc1cc(C)c2nc3sc(C(=O)N4CCOCC4)c(N)c3cc2c1	DAX1 inh 4.1, hcDAF-12 act 5.7
O=C1C2C3C=CC(O3)C2C(=O)N1N=Cc1cccc2ccccc12 (configuration not stated)	esBAF inh 46
O=C(NCc1ccccc1)c1cc(C2CCCN(C(=O)c3cccs3)C2)on1 (configuration not stated)	none
O=C(O)c1cccc(-c2csc(C(O)c3ccc(F)c(F)c3)n2)c1 (configuration not stated)	esBAF inh 44
Cc1ccccc1S(=O)(=O)N1CC[C@@H]2[C@H](CO)Nc3ccc(C#Cc4ccccc4)cc3[C@@H]21	none (no result: Wnt act, ssDAF12 agonist, DAX1 inh, hgDAF12 agonist, hcDAF-12 act)
Cc1nc(NC(=O)/C=C/c2ccccc2)n[nH]1	Wnt act 39
Cc1ccc2[nH]c(=O)c(NC(N)=S)nc2c1	none (no result: Wnt act)
CN1C(=O)c2cc(NC(=O)C3CC3)ccc2OC[C@@H]2O[C@@H](CC(=O)NC3CCC3)CC[C@@H]21	none (no result: Wnt act, ssDAF12 agonist, DAX1 inh, hgDAF12 agonist, hcDAF-12 act)
Cc1ccc(/C=C/C(=O)Nc2cccnc2)o1	ssDAF12 agonist 1.0 (no result: esBAF inh)
Cc1occc1C(=O)NNC(=S)Nc1ccccc1C(F)(F)F	hgDAF12 agonist 13 (no result: esBAF inh)
O=C(Nc1ccsn1)c1ccc(Cl)cc1Cl	hgDAF12 agonist 11.6
O=C(NC1=NCCS1)c1sc2cc(Cl)cc(Cl)c2c1Cl	none (no result: esBAF inh)
CN(C)C(=O)C[C@@H]1C[C@H]2c3cc(NC(=O)C4CCOCC4)ccc3O[C@H]2[C@H](CO)O1	none (no result: Wnt act, ssDAF12 agonist, DAX1 inh, hgDAF12 agonist, hcDAF-12 act)
O=C(Nc1cccc([N+](=O)[O-])c1)Nc1ccc2c(c1)CCC2	none
CO[C@H]1CN(C)C(=O)c2cc(NC(=O)Nc3ccc4c(c3)OCO4)ccc2OC[C@H](C)NC[C@@H]1C	esBAF inh 55 (no result: Wnt act, ssDAF12 agonist, DAX1 inh, hgDAF12 agonist, hcDAF-12 act)
Cc1ccccc1C(=O)Nc1ccc(O)c2c(=O)cc(-c3ccccc3Cl)oc12	none
CC(=O)Nc1ccc(C(=O)COC(=O)c2ccco2)c(F)c1	esBAF inh 44
Cc1noc(C)c1NC(=O)Nc1cccc2c1O[C@H](CN(C)CC1CC1)[C@H](C)CN([C@H](C)CO)C2=O	none (no result: Wnt act, ssDAF12 agonist, DAX1 inh, hgDAF12 agonist, hcDAF-12 act)
O=C1C(=O)N(c2cccc(Cl)c2)C(c2ccccc2[N+](=O)[O-])/C1=C(\O)c1ccccc1 (configuration not stated)	none (no result: ssDAF12 agonist, DAX1 inh, hgDAF12 agonist, hcDAF-12 act)
COc1cccc(-c2cccc(NC(=O)C3CCN(C4CCOCC4)CC3)c2)c1	ssDAF12 agonist 1.5
COc1ccc(NC(=S)NCCc2ccc(S(N)(=O)=O)cc2)c(OC)c1	none
CCc1nc(C)cn1S(=O)(=O)c1ccc(Br)cc1	Wnt act 51
COCc1cn(CC[C@@H]2CC[C@@H](NC(=O)Nc3ccc(OC)cc3)[C@@H](CO)O2)nn1	none (no result: Wnt act, ssDAF12 agonist, DAX1 inh, hgDAF12 agonist, hcDAF-12 act)
O=C(Cc1cccs1)N/N=C/C(Br)=C/c1ccccc1	esBAF inh 51.1 (no result: Wnt act)
COc1ccc(S(=O)(=O)N(C)C[C@@H]2Oc3ccc(NC(=O)CCN4CCOCC4)cc3C(=O)N([C@@H](C)CO)C[C@H]2C)cc1	none (no result: Wnt act, ssDAF12 agonist, DAX1 inh, hgDAF12 agonist, hcDAF-12 act)
O=C(O)c1cccc2c1C(=O)N(c1ccccc1)C2	none
CO[C@H]1CN(C)C(=O)c2cc(NC(=O)C3CC3)ccc2OC[C@@H](C)N(Cc2cccnc2)C[C@@H]1C	none (no result: Wnt act, ssDAF12 agonist, DAX1 inh, hgDAF12 agonist, hcDAF-12 act)
COc1ccc(/C=N/Nc2snc(SC)c2C#N)cc1OC	esBAF inh 52.5 (no result: Wnt act)
COc1cccc(-c2cc(C(=O)Nn3cnnc3)c3ccccc3n2)c1	hcDAF-12 act 6.0
CO[C@@H]1CN(C)C(=O)c2ccc(NC(=O)C3CC3)cc2OC[C@H](C)N(Cc2cccc(F)c2)C[C@H]1C	none (no result: Wnt act, ssDAF12 agonist, DAX1 inh, hgDAF12 agonist, hcDAF-12 act)
CCCCc1n[nH]c2c1/C(=N/O)CC(c1ccccc1)C2 (configuration not stated)	none
CSCc1ccc(C(=O)NCc2ccc(C)cc2)cc1	none
CCCCNC(=O)CCC(=O)Nc1ccc2nc(N3CCOCC3)cc(C)c2c1	esBAF inh 43
CSCCC(NC(=O)c1ccco1)C(=O)NC1CCC(C)CC1 (configuration not stated)	DAX1 inh 3.7, esBAF inh 62
O=C(COc1ccccc1[N+](=O)[O-])Nc1ccc(NC(=O)c2cc3ccccc3o2)cc1	none (no result: esBAF inh)
COc1ccc(C(=O)c2ccccc2O)c(O)c1	none
Fc1ccc2cnc(-c3cccnc3)cc2c1	none
Cc1sc(NC(=S)Nc2ccc(F)cc2)c(C(N)=O)c1C	none (no result: esBAF inh)
Cc1ccc(C(=O)Nc2ccccc2C(=O)NC(Cc2c[nH]c3ccccc23)C(=O)O)cc1 (configuration not stated)	none (no result: esBAF inh)
O=C(N/N=C/C=C\c1ccccc1)c1cnccn1	none (no result: esBAF inh)
O=C(Nc1ccc2c(c1)Cc1ccccc1-2)c1cccnc1	esBAF inh 64
C[C@@H]1CN([C@@H](C)CO)C(=O)c2cc(NC(=O)C3CC3)ccc2O[C@H]1CN(C)Cc1ccccc1	none (no result: Wnt act, ssDAF12 agonist, DAX1 inh, hgDAF12 agonist, hcDAF-12 act)
CCSc1nnc(NC(=O)c2ccc3ccccc3n2)s1	ssDAF12 agonist 1.0, hcDAF-12 act 6.3 (no result: Wnt act, esBAF inh)
COc1ccc(S(=O)(=O)N[C@@H]2CC[C@H](CCNC(=O)c3ccccc3F)O[C@@H]2CO)cc1	none (no result: Wnt act, ssDAF12 agonist, DAX1 inh, hgDAF12 agonist, hcDAF-12 act)
Cc1ccc(-c2ocnc2C(=O)Nc2nc(C)cs2)cc1	ssDAF12 agonist 1.9
NC(=S)Nc1nc2ccccc2[nH]c1=O	hcDAF-12 act 5.8 (no result: esBAF inh)
C[C@@H]1ON(C)[C@H]2C[C@H]3c4[nH]c5ccccc5c4CCN3C(=O)[C@@H]12	ssDAF12 agonist 1.0
COc1cccc(-n2cc3c(=O)n(C)c(=O)n(C)c3c2)c1	esBAF inh 48 (no result: Wnt act)
O=C(NC(=S)NCc1nc2ccccc2[nH]1)c1ccccc1F	hcDAF-12 act 6.3 (no result: esBAF inh)
Cc1ccn2cc(-c3cccc(NC(=O)C(C)C)c3)nc2c1	none (no result: esBAF inh)
CCCNC(=O)C[C@@H]1CC[C@H]2[C@H](COc3ccc(NC(=O)c4ccc(OC)cc4)cc3C(=O)N2C)O1	none (no result: Wnt act, ssDAF12 agonist, DAX1 inh, hgDAF12 agonist, hcDAF-12 act)
CCCc1cc(C(=O)Nc2cc(OC)c(Cl)cc2OC)no1	hcDAF-12 act 6.5
O=C(Nc1cccc(Cl)c1)c1ccc2sc([C@H]3C[C@H](O)[C@@H](CO)O3)nc2c1	esBAF inh 67
CCO/C(C)=N/Oc1cnc2ccccc2c1	esBAF inh 66
CCOc1ccc2nc(SCC#N)c(C#N)cc2c1	Wnt act 82
Cc1occc1C(=O)NNC(=S)Nc1ccccc1	hgDAF12 agonist 12
COc1cccc(NC(=O)N[C@H]2CC[C@H](CC(=O)Nc3ccc(-c4ccccc4)cc3)O[C@@H]2CO)c1	none (no result: Wnt act, ssDAF12 agonist, DAX1 inh, hgDAF12 agonist, hcDAF-12 act)

Compound activity deposited in PubChem BioAssay by several laboratories.
